Holding throughout (assay): NCI-60 one-dose screen, 48 h (100 = growth as untreated, 0 = no growth, -100 = all killed)
For one assay, the system named is EKVX NSCLC. The note with it: 10 µM unless noted.
The next assay relates to SN12C renal. The note with it: 10 µM unless noted.
A further assay concerns UO-31 renal. The settings on record: 10 µM unless noted.
The test system of the next assay is TK-10 renal. The settings on record: 10 µM unless noted.
A further assay relates to ACHN renal. The settings on record: 10 µM unless noted.
A further assay concerns A498 renal. The settings on record: 10 µM unless noted.
The next assay concerns CCRF-CEM leukemia. The settings on record: 10 µM unless noted.
The subject of another assay is MOLT-4 leukemia. The settings on record: 10 µM unless noted.
The next assay relates to SR leukemia. The settings on record: 10 µM unless noted.
The subject of the next assay is RPMI-8226 leukemia. The note with it: 10 µM unless noted.
In a further assay the test system is OVCAR-8 ovarian. The note with it: 10 µM unless noted.
In a further assay the test system is OVCAR-5 ovarian. The settings on record: 10 µM unless noted.
The test system of the next assay is OVCAR-4 ovarian. The note with it: 10 µM unless noted.
A further assay relates to SK-OV-3 ovarian. The settings on record: 10 µM unless noted.
The next assay has as its system IGROV1 ovarian. The settings on record: 10 µM unless noted.
The next assay concerns OVCAR-3 ovarian. The settings on record: 10 µM unless noted.
The subject of a further assay is NCI/ADR-RES ovarian. The note with it: 10 µM unless noted.
The next assay concerns HS 578T breast. The settings on record: 10 µM.
A further assay deals with CAKI-1 renal. The note with it: 10 µM unless noted.

About 83,000 compounds went through this panel and 20% of them were active in at least one assay; those are over-represented in the sample as a whole.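 Results are percent growth after 48 hours of single-concentration exposure. 100 means growth as in untreated cells, lower positive values show inhibition; negative values down to -100 show cell death.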 Values without a mark were called inactive. The source made the active and inactive calls. Rule for the calls: active = growth percent below 10; inactive = the rest.

For the molecule `CCCc1n(Cc2ccc3ccccc3c2)c2ccccc2[n+]1Cc1ccc2ccccc2c1`, the growth is -4.84% (active) in the assay on EKVX NSCLC; -48.4% (active) in the assay with SN12C renal; -15.4% (active) with UO-31 renal; -79.7% (active) in the assay on TK-10 renal; 3.74% (active) in the assay on ACHN renal; -17.2% (active) in the assay with A498 renal. Also, the growth in the assay on CCRF-CEM leukemia is -32.3% (active); in the assay on MOLT-4 leukemia it was -58.9% (active); in the assay on SR leukemia, -46.7% (active); in the assay on RPMI-8226 leukemia, -60.9% (active); in the assay on OVCAR-8 ovarian, -71.3% (active); in the assay on OVCAR-5 ovarian, -27.1% (active). Besides, the growth was -16% (active) in the assay on OVCAR-4 ovarian; -21.5% (active) in the assay with SK-OV-3 ovarian; -64.8% (active) in the assay with IGROV1 ovarian; -76.8% (active) in the assay on OVCAR-3 ovarian; 79.4% in the assay on NCI/ADR-RES ovarian.

Turning to `CCCc1n(Cc2ccc3ccccc3n2)cc[n+]1Cc1ccc2ccccc2c1`, the growth in the assay with EKVX NSCLC was 41.6%; in the assay on SN12C renal, -0.216% (active); in the assay with UO-31 renal, 73.8%; with TK-10 renal it was -4.74% (active); with ACHN renal it was 81.7%; in the assay on A498 renal, -3.21% (active). For the same molecule, the growth in the assay with CCRF-CEM leukemia is 9.37% (active); with MOLT-4 leukemia it was -1.31% (active); in the assay with SR leukemia it was -0.784% (active); in the assay on RPMI-8226 leukemia, -7.06% (active); in the assay on OVCAR-8 ovarian it was 10.8%; with OVCAR-5 ovarian, 5.17% (active). For the same molecule, the growth with OVCAR-4 ovarian was 5.87% (active); with SK-OV-3 ovarian, 0.843% (active); in the assay with IGROV1 ovarian, 3.66% (active); with OVCAR-3 ovarian, -4% (active); in the assay with HS 578T breast it was 24.4%; in the assay with NCI/ADR-RES ovarian, 95.7%.

`O=c1[nH]c2cc(Cl)c(Cl)cc2o1`: the growth is 68.3% in the assay on EKVX NSCLC; 95.5% in the assay with SN12C renal; 99.6% in the assay with UO-31 renal; 113% with TK-10 renal; 104% in the assay on ACHN renal; 92.7% in the assay on A498 renal. In addition, the growth is 118% with CCRF-CEM leukemia; 106% with MOLT-4 leukemia; 126% with SR leukemia; 111% with RPMI-8226 leukemia; 104% in the assay on OVCAR-8 ovarian; 106% in the assay on OVCAR-4 ovarian. Besides, the growth in the assay on SK-OV-3 ovarian is 107%; with IGROV1 ovarian it was 138%; with OVCAR-3 ovarian, 102%; with HS 578T breast it was 100%; in the assay with NCI/ADR-RES ovarian, 116%.

For `COc1ccc(/C(=C\c2cc(OC)c(OC)c(OC)c2)C(=O)N2CCN(c3ccccc3)CC2)cc1O`, the growth in the assay on EKVX NSCLC is 94.7%; in the assay with SN12C renal, 93.8%; with UO-31 renal, 69.7%; with TK-10 renal, 103%; in the assay with ACHN renal, 98.3%; in the assay on A498 renal it was 94%. Further, the growth is 85.5% with CCRF-CEM leukemia; 91.3% in the assay with MOLT-4 leukemia; 87.7% in the assay on SR leukemia; 73.5% in the assay with RPMI-8226 leukemia; 96.8% in the assay on OVCAR-8 ovarian; 101% with OVCAR-5 ovarian. Moreover, the growth in the assay with OVCAR-4 ovarian was 98.1%; with SK-OV-3 ovarian, 111%; in the assay on IGROV1 ovarian it was 102%; with OVCAR-3 ovarian it was 111%; in the assay with HS 578T breast, 87.8%; in the assay on NCI/ADR-RES ovarian, 93.9%.

Take `COCCOCCOCc1n(Cc2ccc3ccccc3n2)c2ccccc2[n+]1Cc1ccc2ccccc2c1`: the growth with EKVX NSCLC is 31%; with SN12C renal it was 5.5% (active); in the assay on UO-31 renal, 79.2%; with TK-10 renal it was -8.46% (active); in the assay with ACHN renal, 71.1%; in the assay with A498 renal it was -15.8% (active). Moreover, the growth with CCRF-CEM leukemia was 1.17% (active); with MOLT-4 leukemia, -20.5% (active); in the assay with SR leukemia, -37.1% (active); in the assay on RPMI-8226 leukemia, -30.3% (active); in the assay with OVCAR-8 ovarian it was 9.25% (active); in the assay on OVCAR-5 ovarian, 14.7%. The growth in the assay with OVCAR-4 ovarian is 9.99% (active); in the assay on SK-OV-3 ovarian it was -6.91% (active); in the assay with IGROV1 ovarian, -9.44% (active); in the assay on OVCAR-3 ovarian, 1.01% (active); with NCI/ADR-RES ovarian it was 98.9%.

Consider `Cc1cc(O)c(C2=NN(c3ccc(S(N)(=O)=O)cc3)C(c3ccc(Cl)cc3)C2)c(C)c1Cl` (stereo unspecified), for which the growth in the assay on EKVX NSCLC was 49.7%; in the assay with SN12C renal it was 36.1%; in the assay with UO-31 renal it was 66.6%; in the assay on TK-10 renal, 80%; with ACHN renal, 58.7%; in the assay on A498 renal it was 87.2%. In addition, the growth in the assay on CCRF-CEM leukemia is 11.6%; with MOLT-4 leukemia it was 14.3%; with SR leukemia, -24.1% (active); in the assay on RPMI-8226 leukemia it was -37.6% (active); in the assay with OVCAR-8 ovarian, 5.73% (active); in the assay on OVCAR-5 ovarian, 95.2%. The growth was 58.9% with OVCAR-4 ovarian; 81.6% with SK-OV-3 ovarian; 68.1% in the assay on OVCAR-3 ovarian; 71.2% in the assay on HS 578T breast; 80.3% with NCI/ADR-RES ovarian.

Regarding `C[C@@H]1C[C@H](N)C[C@H](c2ccncc2NC(=O)c2ccc(F)c(-c3c(F)cccc3F)n2)C1`, the growth was 74.9% in the assay on EKVX NSCLC; 58.2% in the assay on SN12C renal; 25.3% in the assay with UO-31 renal; 67.6% in the assay on TK-10 renal; 60.5% with ACHN renal; 27.7% with CAKI-1 renal. Further, the growth was 35.9% in the assay with A498 renal; 9.29% (active) in the assay with MOLT-4 leukemia; -17.7% (active) with SR leukemia; 4.68% (active) with RPMI-8226 leukemia; 62.6% with OVCAR-8 ovarian; 71.3% in the assay on OVCAR-5 ovarian. The growth with OVCAR-4 ovarian was 53.2%; with SK-OV-3 ovarian, 62%; with IGROV1 ovarian it was 46.5%; with OVCAR-3 ovarian it was 74.5%; in the assay with NCI/ADR-RES ovarian it was 65.8%.

For the origin of these results see PubChem BioAssay (NCI).
